Source: PubChem BioAssay (EPA / NIEHS)
Calls of active or inactive are those of the source. Rule for the calls: active = hit-call score of the fitted dose curve at least 0.9, where 1 is the maximum; inconclusive = response in the unintended direction; inactive = score below 0.9.

The compounds below were run on Thyroperoxidase (TPO), gene 54314 (assay: CCTE_Simmons_AUR_rTPO: CCTE's Amplex UltraRed Assay for Thyroperoxidase (TPO) Inhibition, Simmons Lab (AID 2283662);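 for AC50: potency for loss of signal meaning inhibition of peroxidase activity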).
Procedure: CCTE_Simmons_AUR_rTPO is a biochemical, single-readout assay that uses microsomes from rat thyroid gland in a tissue-based cell-free assay. Measurements were taken 0.5 hour after chemical dosing in a 384-well plate.CCTE_Simmons_AUR_rTPO is the assay component measured from the CCTE_Simmons_AUR_rTPO assay. It is designed to make measurements of thyroperoxidase (TPO) activity as detected with fluorescence intensity signals using the Amplex UltraRed technology as a form of enzyme activity reporter.Data from the assay component CCTE_Simmons_AUR_rTPO was analyzed at the endpoint, CCTE_Simmons_AUR_rTPO, in the positive analysis fitting direction relative to DMSO as the negative control and baseline of activity. Using a type of enzyme reporter, the Amplex UltraRed assay, loss-of-signal activity can be used to understand decreased peroxidase activity in the presence of excess […]. To generalize the intended target to other relatable targets, this assay endpoint is annotated to the oxidoreductase intended target family, where the subfamily is peroxidase.
As described previously (Paul et al., 2014), the AUR substrate was repurposed to detect peroxidase (ie, TPO) activity in the presence of excess H2O2 for the AUR-TPO assay. The reaction profile for the 384-well format AUR-TPO assay is scaled to an 80 ul assay volume containing 25 uM AUR, 300 uM H2O2, and 5 ug microsomal protein in 200 mM phosphate buffer. The assay concentration of thyroid microsomal protein was approximately […]. First, rat microsomes containing TPO and diluent 200mM potassium phosphate buffer were added to opaque, black 384-well plates (Greiner, BioExpress; Kaysville, Utah) using an automated liquid handler (BioTek MicroFlo; Winooski, Vermont) with a plastic 5 ul tubing cassette. Similarly, AUR was added next by automated liquid handling. Test compounds were administered using a HDRT as described earlier to achieve a 0.5% final DMSO concentration. Finally, H2O2 (300 uM, final concentration) was then added by the BioTek MicroFlo to initiate the reaction. Microplates were incubated at 37C in the dark for 30min. Plates were then shaken on a fluorescence plate reader (FLUOStar Optima, BMG LabTech; GmbH, Germany), and endpoint fluorescence (top read) was measured using 10 flashes per well at 544/590nm excitation/emission. Three biological replicates of technical singles were run for every chemical concentration tested. A titrated range of MMI served as a positive control for TPO inhibition on each plate of the AUR-TPO screening campaign. Test chemicals were administered as a titrated series of 8 concentrations from 5 nM up to 87.5 uM [final] for 30 minutes prior to single endpoint detection. Dimethylsulfoxide [DMSO] was used as the vehicle control. Methimazole [MMI] was used as the positive control and was administered as a titrated series of 8 concentrations from 1 nM up to 271 uM [final].
With `O=c1c(O)c(-c2ccc(O)cc2O)oc2cc(O)cc(O)c12` the AC50 was 0.337 µM (active).
In the case of `Nc1ccc(C(=O)O)cc1`, the AC50 is reported as 3.19 µM (active).
In the case of `CCCCCCCOC(=O)c1ccc(O)cc1`, the AC50 is reported as 52.6 µM (active).
With `CCCCCCCCCCCCc1ccc(O)cc1` the AC50 was 26.2 µM (active).
With `CCCCC1C(=O)N(c2ccccc2)N(c2ccccc2)C1=O` the AC50 was 39.6 µM (active).
For `CC(CCC(=O)O)(c1ccc(O)cc1)c1ccc(O)cc1`, the AC50 was 18.3 µM (active).
In the case of `CCCCCCOc1ccc(N)cc1`, the AC50 is reported as 0.494 µM (active).
`O=S(=O)(O)c1ccc(N=Nc2c(O)ccc3ccccc23)cc1` was tested, and the outcome was “inactive”.
With `N#Cc1ccc(C(c2ccc(C#N)cc2)n2cncn2)cc1` the outcome was “inactive”.
With `COC(=O)c1ccccc1C` the outcome was “inactive”.
With `CCCCCCCCCC[N+](C)(CCCCCCCCCC)CCC[Si](OC)(OC)OC` the AC50 was 48.9 µM (active).
`C/C=C/C=C/CCCCCCCO` was tested, and the AC50 was 25.8 µM (active).
With `CN(C)c1ccc2nc3ccc(=[N+](C)C)cc-3sc2c1` the AC50 was 34 µM (active).
For `O=C(O)c1cc(O)c2ccccc2c1O`, the AC50 was 30.7 µM (active).
With `CC(C)c1ccc(O)c(C(C)C)c1` the AC50 was 29.7 µM (active).
`c1ccc(Nc2cccc3ccccc23)cc1` was tested, and the AC50 was 5.32 µM (active).
`CC1=NN(c2ccc(S(=O)(=O)O)cc2)C(=O)C1N=Nc1ccccc1` (configuration not stated) was tested, and the outcome was “inactive”.
In the case of `CCc1occc(=O)c1O`, the AC50 is reported as 31 µM (active).
For `COc1ccc(-c2coc3cc(O)cc(O)c3c2=O)cc1`, the AC50 was 21.4 µM (active).
`CC(C)(c1ccccc1)c1ccc(Nc2ccc(C(C)(C)c3ccccc3)cc2)cc1` was tested, and the AC50 was 33.8 µM (active).
For `CCCCC/C=C\C/C=C\CCCCCCCC(=O)O`, the AC50 was 43.8 µM (active).
With `COc1ccc(C(=O)c2ccccc2)c(O)c1` the outcome was “inactive”.
